Experimental data as given in PubChem BioAssay AID1794835 (Parasite Biology Lab, Institute for Biomedicine and …, 2023).
The whole screen tested about 2,500 compounds, of which about 45 (2%) were called active. Cut-off read from the data, not from the text of the source: active = inhibition mostly above about 45% (no sharp cut-off); inactive = mostly below about 37%. The entries come from a sample that favours actives as a whole.

Test: anti-Giardia activity of synthetic compounds – Compounds Australia Scaffold Library subset, 24/48 h, primary screen (AID 1794835);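 for inhibition: 0% = parasite counts in DMSO vehicle wells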
Conditions: Giardia lamblia BRIS/91/HEPU/1279 trophozoite counts, imaging, at 10 µM
[1] = measured here: growth inhibition at 24 h, stronger effect = higher value

**Q.** With `CC(=O)Nc1ccc([N+](=O)[O-])c2nonc12` as the compound, how does the inhibition (stronger effect = higher value) read?
**A.** 63.4% (active)

**Q.** And the inhibition [1]?
**A.** 45%

**Q.** With `CCc1ccc(NC(=O)[C@@H]2c3cc(OC)c(OC)cc3C(=O)N3CCCC[C@@H]23)cc1` as the compound, how does the inhibition (stronger effect = higher value) read?
**A.** 28.1% (inactive)

**Q.** Which inhibition does the source give for `Cc1nn(C)c(C)c1CC(=O)N1CCC(N2CCCC2)C1` (stereo unspecified) here?
**A.** inactive

**Q.** For `CSc1ccc(C2NCc3ccccc3-n3cccc32)cc1` (stereo unspecified), which inhibition (stronger effect = higher value) is on record?
**A.** 3.9% (inactive)

**Q.** And the inhibition [1]?
**A.** 18.8%

**Q.** For `COc1ccc(C2c3cccn3-c3ccccc3CN2C(=O)CCC(=O)NC2CCCCC2)cc1` (stereo unspecified), which inhibition is on record?
**A.** inactive

**Q.** For `O=[N+]([O-])c1ccc(N2CCC(c3ncc[nH]3)CC2)c2ccncc12`, which inhibition (stronger effect = higher value) is on record?
**A.** 88.1% (active)

**Q.** What about the inhibition [1] of the same compound?
**A.** 64.1%

**Q.** Which inhibition (stronger effect = higher value) does the source give for `Cc1cccc(NC(=O)CN2CC(c3ccccc3)CC2=O)c1` (stereo unspecified) here?
**A.** 10.4% (inactive)

**Q.** And the inhibition [1]?
**A.** 2.3%

**Q.** Which outcome does the source give for `CC(=O)N1N=C2C3CCN(CC3)[C@@H]2[C@@H]1c1cccc2ccccc12` here?
**A.** inactive

**Q.** And the inhibition [1]?
**A.** 4.2%

**Q.** Which inhibition does the source give for `Cc1ccc2c(C3CCNCC3)c[nH]c2c1` here?
**A.** inactive

**Q.** For `Cc1cccc(OCC(=O)N2CCN(Cc3nnsc3Cl)CC2)c1C`, which inhibition (stronger effect = higher value) is on record?
**A.** 35.2% (inactive)

**Q.** And the inhibition [1]?
**A.** 20.5%
